# Experimental data published in PubChem BioAssay (NCI).
# The panel holds about 83,000 compounds, 20% with a hit somewhere; the sample as a whole holds those more often.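 In brief: 96-well plates, 48 h treatment, single concentration, percent growth endpoint.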 Values without a mark were called inactive. Calls of active or inactive are those of the source. Rule for the calls: active = growth percent below 10; inactive = the rest.
# Assays:
# Assay in all cases: NCI-60 one-dose screen, 48 h (100 = growth as untreated, 0 = no growth, -100 = all killed)
# Details in all cases: 10 µM unless noted
# SK-MEL-2 melanoma = test system: SK-MEL-2 melanoma
# EKVX NSCLC = test system: EKVX NSCLC
# SN12C renal = test system: SN12C renal
# UO-31 renal = test system: UO-31 renal
# TK-10 renal = test system: TK-10 renal
# ACHN renal = test system: ACHN renal
# CAKI-1 renal = test system: CAKI-1 renal
# A498 renal = test system: A498 renal
# CCRF-CEM leukemia = test system: CCRF-CEM leukemia
# MOLT-4 leukemia = test system: MOLT-4 leukemia
Compound,growth (SK-MEL-2 melanoma),growth (EKVX NSCLC),growth (SN12C renal),growth (UO-31 renal),growth (TK-10 renal),growth (ACHN renal),growth (CAKI-1 renal),growth (A498 renal),growth (CCRF-CEM leukemia),growth (MOLT-4 leukemia)
CC1(C)CC[C@]23CC[C@]4(C)[C@H](CC[C@@H]5[C@@]6(C)CC[C@H](NCO)C(C)(C)[C@@H]6CC[C@]54C)[C@H]2[C@H]1OC3,97.2%,93.9%,43.3%,73.9%,122%,26.4%,29.3%,106%,36.5%,15%
CS(=O)(=O)c1ccc(/C(=N/N=C(N)N)c2ccc(Cl)cc2)cc1,93.7%,91%,95.7%,84.4%,76.1%,99.1%,59.5%,76.9%,94.3%,99.1%
O=C1/C(=C/c2cc(F)cc(F)c2)Cc2cc3c(cc21)OCO3,44.3%,73.5%,45.7%,41.3%,99.4%,43.9%,29.1%,20.2%,56.1%,43.3%
C#Cc1cc(OC)c(C(=O)Nc2ccc(F)cc2C(=O)Nc2cccc(S(=O)(=O)C(F)(F)F)c2)cn1,45.1%,13.9%,17.1%,-85.1% (active),66.6%,-57.4% (active),-11.4% (active),-18.2% (active),-23.5% (active),-32.9% (active)
CCOC(=O)C(=O)Nc1ccc2c(ccn2C(=O)c2cccc(F)c2)c1,99.8%,82.8%,101%,88.2%,97.6%,80.2%,92.7%,84.2%,2.8% (active),107%
O=C1Nc2cc(Cl)ccc2/C1=C\c1ccc(OCc2ccccc2)cc1,111%,100%,96%,76.2%,154%,94.8%,89.3%,93%,102%,99.1%
CC(=O)Nc1nc(C)c(-c2csc(Nc3ccccc3)n2)s1,18.8%,-0.417% (active),24.4%,10.9%,31.4%,17.2%,28.6%,16%,27.1%,16.6%
COc1ccccc1/C=C/C(=O)c1nnn(-c2ccc(F)cc2)c1C,93.2%,69.3%,68.5%,38.1%,110%,46.1%,38.5%,66.8%,14%,45%
COc1ccc(C(C)=C(c2ccc(OCCN(C)C)cc2)c2ccc(OCCN(C)C)cc2)cc1,-70.3% (active),13.5%,0.111% (active),-59.4% (active),-56.1% (active),-46% (active),-69.1% (active),-38.9% (active),-23.6% (active),-37.6% (active)
NC1CC2(CCN(c3cnc(C(=O)Nc4cc(F)cc5cccnc45)cn3)CC2)C1,101%,81.9%,72.5%,76.1%,88%,79%,79.3%,74.3%,34.7%,40.8%
Cc1ccc(-c2nc(SCC(=O)c3ccccc3)nc(Nc3ccc(S(N)(=O)=O)cc3)c2C#N)cc1,95.7%,99.8%,63%,74.9%,67.5%,89.7%,51.5%,104%,82%,86.5%
CCOC(=O)c1c(NC(=O)c2ccc(C(F)(F)F)cc2)sc2c(CN3CCN(C)CC3)c(O)ccc12,44.8%,21.5%,-75.7% (active),-93.6% (active),-71.2% (active),-89.4% (active),-66% (active),-6.72% (active),-24.6% (active),-36.5% (active)
Cc1ccc(/C(N)=N/C(N)=N/c2nc3ccccc3s2)cc1,114%,67.7%,60.2%,87%,136%,66.8%,76.8%,121%,78.9%,75.9%
NS(=O)(=O)c1ccc(Nc2nc(Nc3ccccc3)nc(N3N=C(c4ccc(Cl)cc4)CC3c3ccc(Cl)cc3)n2)cc1 (stereo not given),65.6%,56.9%,40.2%,48.9%,89.3%,32.6%,42.7%,55.8%,14.2%,17.3%
Cc1cc2nc3c4cc(C#N)ccc4n(CCN(C)C)c3nc2cc1C,-86.7% (active),-7.83% (active),2.81% (active),-27.9% (active),-2.16% (active),-13.7% (active),-27.3% (active),-44% (active),3.32% (active),3.23% (active)
COc1cccc2c1[C@H](OC)[C@]13O[C@@]1(C2=O)[C@H](O)[C@H](C)[C@@](O)(C(=O)[C@@H]1O[C@H]1C)[C@@H]3O,-55.7% (active),-39.5% (active),-8.82% (active),-16.1% (active),-22.6% (active),1.83% (active),-23.4% (active),-82.4% (active),-20.3% (active),-39.8% (active)
O=S(=O)(NCCCNc1nccc(-c2[nH]c(-c3ccccc3)nc2-c2ccc(F)c(O)c2)n1)c1cccc2ccccc12,17.1%,82%,63.2%,75.2%,72.5%,59.6%,77.2%,73.1%,17%,31.4%
Cc1[nH]c(C(=O)Nc2ccccc2OCc2cccc(C(=O)NCCN)c2)cc1Cl,92.8%,105%,93.9%,92.2%,98.9%,95.1%,90.2%,68.3%,27.4%,68.6%
CN(C)CCNc1ccc2ncc(C#Cc3cncc(C(=O)Nc4ccc(CN5CCN(C)CC5)c(C(F)(F)F)c4)c3)n2n1,0.656% (active),7.33% (active),-9.94% (active),77.8%,26.6%,10.7%,3.13% (active),87.7%,5.95% (active),-9.54% (active)
COc1ccc(/C=N\NC(=O)c2cnn(CC(O)c3ccccc3)c2N)cc1OCc1ccc(Cl)cc1 (stereo not given),92.9%,79.1%,84.4%,87.4%,101%,58.6%,71%,48%,72.6%,62.4%
Cc1ccc(-c2csc(N/N=C/c3cccs3)n2)cc1,111%,65.2%,100%,75.1%,151%,90.4%,87.4%,116%,91.9%,86.7%
CCN(CC)S(=O)(=O)c1ccc(-c2nc(C(Cl)Cl)nc3cc(C)nn23)cc1,89.4%,25.8%,58.6%,46.4%,79.4%,8.7% (active),29.6%,74.8%,48.9%,36.1%
CC1=C(C)C(=O)C(Nc2ccc(C)c(C)c2)=C(Br)C1=O,112%,34.2%,98.7%,90.8%,157%,102%,94%,91.1%,-16.8% (active),-14.7% (active)
O=C(CSc1nnc(-c2ccc(Cl)cc2)n1-c1ccccc1)Nc1ccccc1Cl,95.5%,69.7%,29.4%,34.2%,85.1%,21.7%,74.6%,104%,76.7%,85.3%
O=C(CSc1nc2ccccc2c(=O)n1-c1ccc(Cl)c(Cl)c1)Nc1ccc(S(=O)(=O)Nc2ccc(Cl)nn2)cc1,103%,94.5%,96.4%,79.8%,118%,95.3%,82.1%,103%,97%,97.2%
CC(=O)c1cc(C(=O)N2c3ccccc3Sc3ccccc32)n2c1ccc1ccccc12,38.3%,78.4%,86.7%,64.6%,107%,50.1%,46.8%,30.1%,35.9%,54.7%
